# From PubChem BioAssay (EPA / NIEHS)
# Records with an inconclusive call do not appear. Activity calls are given as the source filed them. The calls were made as follows: active = hit-call score of the fitted dose curve at least 0.9, where 1 is the maximum; inconclusive = response in the unintended direction; inactive = score below 0.9.
# Target: Nuclear receptor subfamily 1 group I member 3 (Homo sapiens) (UniProt Q14994)
# Test: ATG_CAR_TRANS: Attagene TRANS-FACTORIAL HepG2 Assay for human Constitutive Androstane Receptor (CAR) (AID 2282969);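 also: activators raise reporter mRNA above DMSO so AC50 marks induction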
# Conditions: HepG2 Attagene TRANS-FACTORIAL CAR reporter
# Procedure: ATG_TRANS is a cell-based, multiplexed-readout assay that uses HepG2, a human liver cell line, with measurements taken at 24 hours after chemical dosing in a 24-well plate.ATG_CAR_TRANS is one of 30 assay component(s) measured or calculated from the ATG_TRANS assay. It is designed to make measurements of mRNA induction, a form of inducible reporter, as detected with fluorescence intensity signals by Reverse transcription polymerase chain reaction (RT-PCR) and Capillary electrophoresis technology.Data from the assay component ATG_CAR_TRANS was analyzed into 1 assay endpoint. This assay endpoint, ATG_CAR_TRANS, was analyzed in the positive analysis fitting direction relative to DMSO as the negative control and baseline of activity. Using a type of inducible reporter, measures of mRNA for gain-of-signal activity can be used to understand the reporter gene at the transcription factor-level as they relate to the gene NR1I3. Furthermore, this assay endpoint can be referred to as a primary readout, because this assay has produced multiple assay endpoints where this one serves a reporter gene function. To generalize the intended target to other relatable targets, this assay endpoint is annotated to the nuclear receptor intended target family, where the subfamily is non-steroidal.
# Human liver HepG2 cells are transiently transfected with multiple reporter transcription units (MRTUs) in 6-well plates using FuGene 6 reagent (Roche; 3 ml FuGene/1 mg DNA). The MRTU constructs are regulated by a cis-regulating element (promoter). […] A major difference between the CIS and TRANS system is that in CIS activities of endogenous TFs are measured, whereas the TRANS assay evaluates changes in activities of exogenous, chimeric NR-Gal4 proteins. […] At the end of 24 hour incubation, total RNA was isolated using TriZol reagent (Invitrogen). The isolated RNA is then reverse-transcribed using oligo(dT) primer and Mo-MLV reverse transcriptase (Invitrogen) with DNAse I (Ambion) treatment for 30 min. The one-tenth of the produced cDNA was amplified by PCR using Taq DNA polymerase (Invitrogen) and two reporter sequence-specific primers. The PCR products were fluorescently labeled by primer extension with 6-arboxyfluorescein (6-FAM) 5'-labeled reporter sequence-specific primer (2 min at 95 C, 20 s at 68 C and 10 min at 72 C) and these products were digested with 5U of HpaI (New England Biolabs) for 2h at 37 C. The fragments were purified using Qiaquick PCR columns (Qiagen), analyzed on an ABI 3130xL genetic analyzer (Applied Biosystems) with peak positions identified by using a set of X-rhodamine (ROX)-labeled MapMarker1000 molecular weight standards (BioVentures). The raw capillary electrophoresis data was processed using Attagraph software (Attagene).
# Nuclear receptor subfamily 1 group I member 3 (Homo sapiens), sequence (Q14994 whole entry, looked up): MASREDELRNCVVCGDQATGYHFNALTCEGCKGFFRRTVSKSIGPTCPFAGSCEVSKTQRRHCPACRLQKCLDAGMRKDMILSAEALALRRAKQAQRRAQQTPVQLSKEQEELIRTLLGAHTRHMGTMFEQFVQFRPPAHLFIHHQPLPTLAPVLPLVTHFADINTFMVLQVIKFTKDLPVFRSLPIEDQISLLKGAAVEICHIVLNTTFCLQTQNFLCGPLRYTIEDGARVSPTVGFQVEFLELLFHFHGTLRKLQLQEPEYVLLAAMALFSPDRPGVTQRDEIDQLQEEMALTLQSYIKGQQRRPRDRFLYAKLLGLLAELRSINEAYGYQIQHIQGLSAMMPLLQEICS
Structure (SMILES),outcome,AC50
CCc1cccc(CC)c1N,inactive,
CC(=O)c1ccccc1,inactive,
O=C(O)c1cccc(C[C@@H]2COc3ccc(OCc4nc5cc(F)ccc5s4)cc3[C@@H]2O)c1,inactive,
O=C(O)CO,inactive,
C[Si](C)(C)C(F)(F)C(F)(F)C(F)(F)F,inactive,
O=c1[nH]cnc2c1ncn2[C@H]1CC[C@@H](CO)O1,inactive,
OCC(CO)(CO)CO,inactive,
Cc1nc(-c2ccccn2)ncc1C(=O)Nn1cc(C)c2cc(F)ccc21,inactive,
FC(F)(F)COC(OCC(F)(F)F)OCC(F)(F)F,inactive,
C=CN1CCCC1=O,inactive,
S=P(N1CC1)(N1CC1)N1CC1,inactive,
CNC(C)=O,inactive,
CCN(CC)C(=S)SSC(=S)N(CC)CC,inactive,
OCCC(F)(F)C(F)(F)C(F)(F)C(F)(F)F,inactive,
CCn1nc(C)c2c1C(=O)NCC(c1ccc(O)cc1)=N2,inactive,
FC(F)=C(F)C(F)(F)C(F)(F)C(F)(F)C(F)(F)C(F)(F)C(F)(F)F,inactive,
CCCCC(CC)C(=O)OCCOCCOCCOC(=O)C(CC)CCCC (stereo not given),inactive,
CCCCCCCC1CCC(=O)O1 (stereo not given),inactive,
O=C(Cl)C(F)(F)C(F)(F)C(F)(F)C(=O)Cl,inactive,
FC(F)(F)C(F)(F)C(F)(F)C(F)(F)C(F)(F)C(F)(F)I,inactive,

Structure (SMILES),outcome,AC50
NCC(F)(F)C(F)(F)C(F)(F)C(F)(F)F,inactive,
OC(O)(C(F)C(O)(O)C(F)(F)F)C(F)(F)F,inactive,
FC(F)C(F)(F)COCC1CO1 (stereo not given),inactive,
O=S(=O)(O)c1ccc(N=Nc2c(O)ccc3cc(S(=O)(=O)O)ccc23)cc1,inactive,
CCCCCOC(C)=O,inactive,
C[C@@H](Oc1ccc(CNC(=O)c2cccnc2Oc2ccc3c(c2)OCO3)c(F)c1)C(=O)O,inactive,
CC(C)c1nnc2ccc(-c3ocnc3-c3cc(F)ccc3F)cn12,inactive,
O=S(=O)(O)CCC(F)(F)C(F)(F)C(F)(F)C(F)(F)C(F)(F)C(F)(F)F,inactive,
Cc1nccn1-c1ccc(Sc2cccc(C3(C(N)=O)CCOCC3)c2)cc1,inactive,
NC(=O)N(O)[C@@H]1COc2cc(OCc3ccccc3)ccc21,inactive,
COc1cc(C(C)C)c2c(c1)S(=O)(=O)N(COc1cc(=O)n3cccc(OCCN4CCCCC4)c3n1)C2=O,,2750 nM (active)
Cc1cccc(O)c1C,inactive,
O=C(N[C@H](CO)[C@H](O)c1ccc([N+](=O)[O-])cc1)C(Cl)Cl,inactive,
OCCOCCOCCO,inactive,
OC(CCl)CCl,inactive,
OCc1ccccc1,inactive,
CC(C)CC(C)O (stereo not given),inactive,
c1ccc2c(c1)-c1cccc3c1c-2cc1ccccc13,inactive,
CCOc1ccc2[nH]cc(C(=O)NCc3ccccc3)c(=O)c2n1,inactive,
OCc1c[nH]c2ccccc12,inactive,
